Reference: article PMC5540273 (PLoS ONE, 2017)

What was measured:
Details in all cases: concentration: 1 μM, replicates: in singlicate; n = 1
[1] = test system: EPHB6
[2] = test system: ERBB2
[3] = test system: ERBB3
[4] = test system: ERBB4
[5] = test system: T1, ERK1
T1 construct: gene MAPK3

[6] = test system: T2, ERK2
T2 construct: gene MAPK1

[7] = test system: T3, ERK3
T3 construct: gene MAPK6

[8] = test system: T4, ERK4
T4 construct: gene MAPK4

[9] = test system: T5, ERK5
T5 construct: gene MAPK7

[10] = test system: T6, ERK8
T6 construct: gene MAPK15

[11] = test system: ERN1
[12] = test system: T7, FAK
T7 construct: gene PTK2

[13] = test system: FER
[14] = test system: FES
[15] = test system: FGFR1
[16] = test system: FGFR2
[17] = test system: FGFR3
[18] = test system: FGFR4
[19] = test system: FGR
[20] = test system: FLT1
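Further: KINOMEscan kinase panel screen.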

Row | Structure (SMILES) | %Inh [1] [%] | %Inh [2] [%] | %Inh [3] [%] | %Inh [4] [%] | %Inh [5] [%] | %Inh [6] [%] | %Inh [7] [%] | %Inh [8] [%] | %Inh [9] [%] | %Inh [10] [%] | %Inh [11] [%] | %Inh [12] [%] | %Inh [13] [%] | %Inh [14] [%] | %Inh [15] [%] | %Inh [16] [%] | %Inh [17] [%] | %Inh [18] [%] | %Inh [19] [%] | %Inh [20] [%]
1 | c1ccc(-c2cc(-c3c[nH]nc3-c3ccccn3)ccn2)cc1 [GW576604] | 0 | 0 | 16 | 52 | 8 | 0 | 0 | 3 | 0 | 0 | 0 | 6 | 13 | 0 | 0 | 0 | 0 | 67 | 9 | 46
2 | O=c1cc(N2CCOCC2)nc2n(Cc3cccc(C(F)(F)F)c3)ccn12 [GSK2297543] | 0 | 16 | 0 | 5 | 0 | 0 | 0 | 12 | 0 | 0 | 6 | 0 | 34 | 0 | 11 | 0 | 19 | 1 | 17 | 17
3 | O=c1cc(N2CCOCC2)nc2n(Cc3cccc4ccccc34)ccn12 [GSK2333389] | 12 | 0 | 0 | 0 | 3 | 0 | 0 | 25 | 0 | 43 | 10 | 1 | 1 | 0 | 4 | 0 | 7 | 0 | 9 | 30
4 | Cc1c2ccc(N(C)c3ccnc(Nc4cccc(S(N)(=O)=O)c4)n3)cc2nn1Cc1ccccc1.Cl.Cl [GW787226] | 98.9 | 0 | 0 | 0 | 0 | 0 | 0 | 0 | 12 | 3 | 0 | 0 | 63 | 36 | 65 | 85 | 59 | 19 | 57 | 98.9
5 | c1ccc(-c2n[nH]cc2-c2ccnc3ccccc23)nc1 [GW271431] | 10 | 9 | 0 | 25 | 0 | 6 | 10 | 11 | 0 | 0 | 0 | 0 | 31 | 0 | 6 | 0 | 13 | 11 | 26 | 47
6 | CCc1ccnc(/C=C/c2n[nH]c3cc(Sc4ccccc4C(=O)NC)ccc23)c1 | 35 | 2 | 0 | 21 | 0 | 5 | 0 | 9 | 0 | 0 | 0 | 14 | 0 | 0 | 84 | 87 | 83 | 11 | 86 | 100
7 | CN1c2ccc(CNc3ccc(F)cc3)cc2-c2c(cnn2C)S1(=O)=O | 0 | 13 | 9 | 0 | 0 | 0 | 0 | 0 | 0 | 0 | 0 | – | 25 | 0 | 0 | 0 | 0 | 9 | 0 | 0
8 | COc1cc2ncn(-c3cc(OCc4sccc4Cl)c(C(N)=O)s3)c2cc1OC [GSK448459] | 28 | 44 | 0 | 31 | 0 | 0 | 8 | 0 | 0 | 20 | 0 | 0 | 10 | 0 | 0 | 15 | 13 | 0 | 9 | 15
9 | NS(=O)(=O)c1cccc(-c2ccc3ncc(N4CCOCC4)nc3c2)c1 [GSK1535721] | 25 | 32 | 11 | 1 | 0 | 0 | 0 | 0 | 10 | 0 | 2 | 0 | 3 | 6 | 0 | 0 | 22 | 15 | 27 | 13
10 | CNc1ncnc2[nH]ncc12 [SKF-18355] | 0 | 17 | 22 | 4 | 0 | 0 | 0 | 0 | 0 | 14 | 33 | 0 | 30 | 0 | 0 | 0 | 5 | 0 | 0 | 0
11 | C[C@@H](Oc1cc(-n2cnc3ccc(NC(=O)NC(C)(C)C)cc32)sc1C(N)=O)c1ccccc1Cl [GSK346294] | 21 | 15 | 22 | 0 | 0 | 0 | 7 | 19 | 0 | 0 | 13 | 0 | 43 | 0 | 13 | 0 | 30 | 14 | 8 | 46
